# Reference: paper PMC7826789 (International Journal of Molecular Sciences, 2021)
smiles,measurement,setting,value
Nc1nccc(-c2c(-c3ccc(F)cc3)ncn2CCCN2CCOCC2)n1 [SB-216385],Kinases covered,MAP2K4,MAP2K4
CN(C)C/C=C/C(=O)Nc1ccc(C(=O)Nc2cccc(Nc3ncc(Cl)c(-c4c[nH]c5ccccc45)n3)c2)cc1 [THZ1],Kinases covered,MAP3K11,MAP3K11
CCn1c(-c2nonc2N)nc2ccccc21 [SB-693162],Kinases covered,MAP3K19,MAP3K19
Cc1cccc(CC(=O)N2CCc3c2ccc(-c2cn(C)c4ncnc(N)c24)c3F)n1 [GSK2656157],Kinases covered,MAP3K2,MAP3K2
CC(C)(C)c1ccc(C(=O)Nc2cn3cc(-c4cccnc4)ccc3n2)cc1 [TPKI-58],Kinases covered,MAP3K5,MAP3K5
Cc1cc(-c2ccc3c(c2)CC[C@@H](N[C@@H](C)c2ccccc2)C3)cnc1N [GW412617],Kinases covered,MAP4K2,MAP4K2
Cl.O=C1Nc2ccc(-c3cccnc3)cc2C1=Cc1cc(Br)c(O)c(Br)c1 [GW429374A],Kinases covered,MAP4K4,MAP4K4
COCCNC(=O)c1ccc(-c2cc(C(=O)NC3CC3)cc(F)c2C)cc1 [GW868318],Kinases covered,MAPK11,MAPK11
Cc1ccc(C(=O)NCC(N)=O)cc1-n1c(C)cc(OCc2ccc(F)cc2F)c(Br)c1=O [PFE-PKIS 1],Kinases covered,MAPK11,MAPK11
